Values without a mark were called inactive. For some assays here: Entries with a potency or affinity are not part of this list. The source made the active and inactive calls. Unless noted, how the calls were made is not given here.
Columns and labels:
[1] = antimalarial activity against Dd2 strain (AID 2302;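 active means growth inhibition above 50% at the single 2 µM test dose, taken to imply half-maximal potency below 2 µM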;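 further: 0% = DMSO untreated growth and 100% = chloroquine plus artemisinin killed control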); details: P. falciparum Dd2 in RBCs, LDH growth readout, 72 h; at 2 µM; stronger effect = higher value
[2] = human hepatoma cell viability loss – ATP luminescence, cytotoxicity control for P. falciparum antimalarial project, primary screen (AID 2303;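 active means inhibition above 50%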;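 further: 0% = DMSO wells and 100% = digitonin-killed cells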); details: HepG2 viability, 24-48 h, at 10 µM, stronger effect = higher value
[3] = biological target: L-lactate dehydrogenase (Plasmodium falciparum (isolate CDC / Honduras)) (UniProt Q27743); assay: PfLDH activity inhibition – cell lysate, 3D7 strain, counter-screen for P. falciparum growth inhibition project (AID 2304);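 further: 0% = vehicle and 100% = reference inhibitor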; details: P. falciparum 3D7 crude extract, LDH APAD/NBT absorbance; at 2 µM; stronger effect = higher value
Sequence of L-lactate dehydrogenase (Plasmodium falciparum (isolate CDC / Honduras)) (Q27743 whole entry, looked up): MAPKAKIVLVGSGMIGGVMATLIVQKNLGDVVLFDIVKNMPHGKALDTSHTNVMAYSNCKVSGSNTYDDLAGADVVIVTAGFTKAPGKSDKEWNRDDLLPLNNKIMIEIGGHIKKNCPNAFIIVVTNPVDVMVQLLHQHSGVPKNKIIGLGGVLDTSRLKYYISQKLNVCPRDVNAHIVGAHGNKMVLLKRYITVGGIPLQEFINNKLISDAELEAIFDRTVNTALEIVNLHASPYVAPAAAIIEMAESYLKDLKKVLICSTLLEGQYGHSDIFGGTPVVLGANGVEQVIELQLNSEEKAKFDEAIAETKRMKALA

[4] = inhibition of 3D7 malaria parasite growth – strain 3D7 (AID 2306);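 further: 0% = DMSO wells and 100% = chloroquine plus artemisinin control wells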; details: P. falciparum 3D7 erythrocytic growth, LDH absorbance, 72 h; at 2 µM; stronger effect = higher value
[5] = biological target: Calcium-dependent protein kinase 1 (Plasmodium falciparum (isolate 3D7)) (UniProt P62344); assay: PfCDPK1 kinase inhibitors, biochemical, TCAMS library (AID 1159585; cut-off not given, nearly all actives have IC50 up to about 0.98 µM;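 further: inhibitors leave more ATP so luminescence rises with inhibition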); details: recombinant PfCDPK1, Kinase-Glo ATP depletion luminescence
Sequence of Calcium-dependent protein kinase 1 (Plasmodium falciparum (isolate 3D7)) (P62344 whole entry, looked up): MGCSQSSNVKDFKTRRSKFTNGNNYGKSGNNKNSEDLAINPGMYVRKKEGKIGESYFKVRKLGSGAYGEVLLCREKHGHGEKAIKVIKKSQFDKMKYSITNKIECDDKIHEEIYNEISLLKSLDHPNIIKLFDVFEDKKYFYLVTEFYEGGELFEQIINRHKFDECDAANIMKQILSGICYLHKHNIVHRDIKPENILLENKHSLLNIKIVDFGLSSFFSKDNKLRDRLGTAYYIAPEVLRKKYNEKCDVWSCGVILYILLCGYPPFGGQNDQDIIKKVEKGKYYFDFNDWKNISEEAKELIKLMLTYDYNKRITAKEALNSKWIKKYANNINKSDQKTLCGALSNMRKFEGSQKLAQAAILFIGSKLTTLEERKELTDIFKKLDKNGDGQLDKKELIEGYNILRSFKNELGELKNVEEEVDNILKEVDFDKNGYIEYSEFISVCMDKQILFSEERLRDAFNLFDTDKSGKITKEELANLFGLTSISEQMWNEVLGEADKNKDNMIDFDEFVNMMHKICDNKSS

[6] = biological target: Plasmodium falciparum protein kinase 6 (PK6, PF3D7_1337100) (UniProt Q8IDW1); assay: PfPK6 kinase inhibitors, biochemical, TCAMS library (AID 1159586); details: recombinant PfPK6, Kinase-Glo ATP depletion luminescence
Sequence of Plasmodium falciparum protein kinase 6 (PK6, PF3D7_1337100) (Q8IDW1 1-305): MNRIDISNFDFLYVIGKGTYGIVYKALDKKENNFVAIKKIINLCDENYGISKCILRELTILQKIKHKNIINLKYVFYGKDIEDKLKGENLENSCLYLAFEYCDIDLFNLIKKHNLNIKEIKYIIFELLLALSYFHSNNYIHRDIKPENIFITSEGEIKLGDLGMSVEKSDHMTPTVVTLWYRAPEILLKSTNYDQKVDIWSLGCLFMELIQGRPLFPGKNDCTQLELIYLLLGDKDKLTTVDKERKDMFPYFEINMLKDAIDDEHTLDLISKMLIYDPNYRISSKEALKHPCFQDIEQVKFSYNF

[7] = biological target: Protein kinase 7 (PK7), Plasmodium falciparum 3D7 (PF3D7_0213400) (UniProt Q7YTF7); assay: inhibition of Plasmodium PK7 catalytic activity – biochemical, TCAMS antimalarial set, Kinase-Glo luminescence (AID 1159587); details: recombinant PfPK7, Kinase-Glo ATP depletion luminescence
Sequence of Protein kinase 7 (PK7), Plasmodium falciparum 3D7 (PF3D7_0213400) (Q7YTF7 1-343): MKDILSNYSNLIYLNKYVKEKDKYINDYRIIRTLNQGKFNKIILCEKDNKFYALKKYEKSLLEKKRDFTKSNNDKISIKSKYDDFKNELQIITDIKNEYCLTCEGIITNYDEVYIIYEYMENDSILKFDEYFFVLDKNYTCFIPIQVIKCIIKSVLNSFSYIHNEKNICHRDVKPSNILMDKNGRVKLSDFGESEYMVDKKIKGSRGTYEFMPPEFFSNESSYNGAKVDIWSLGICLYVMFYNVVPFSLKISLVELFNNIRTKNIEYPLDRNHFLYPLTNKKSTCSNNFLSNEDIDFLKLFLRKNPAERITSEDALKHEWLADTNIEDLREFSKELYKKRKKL

[8] = biological target: Calcium-dependent protein kinase 4 (Plasmodium falciparum (isolate 3D7)) (UniProt Q8IBS5); assay: PfCDPK4 kinase inhibitors, biochemical, TCAMS library (AID 1159588; cut-off not given, nearly all actives have IC50 up to about 0.91 µM); details: recombinant PfCDPK4, Kinase-Glo ATP depletion luminescence
Sequence of Calcium-dependent protein kinase 4 (Plasmodium falciparum (isolate 3D7)) (Q8IBS5 whole entry, looked up): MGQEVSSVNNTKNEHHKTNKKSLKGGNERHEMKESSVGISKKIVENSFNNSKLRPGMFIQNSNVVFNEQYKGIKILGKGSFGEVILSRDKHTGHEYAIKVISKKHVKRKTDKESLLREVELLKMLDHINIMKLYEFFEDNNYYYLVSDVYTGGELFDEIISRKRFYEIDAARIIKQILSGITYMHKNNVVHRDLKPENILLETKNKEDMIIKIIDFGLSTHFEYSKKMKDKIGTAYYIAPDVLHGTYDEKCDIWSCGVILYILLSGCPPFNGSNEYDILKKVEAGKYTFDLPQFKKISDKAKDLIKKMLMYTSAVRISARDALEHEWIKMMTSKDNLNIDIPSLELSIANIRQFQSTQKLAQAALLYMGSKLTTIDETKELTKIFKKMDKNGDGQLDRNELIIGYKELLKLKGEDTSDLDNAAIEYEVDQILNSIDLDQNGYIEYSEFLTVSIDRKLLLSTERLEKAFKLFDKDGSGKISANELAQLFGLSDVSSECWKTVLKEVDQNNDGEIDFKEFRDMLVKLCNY

Compound	growth inhibition [1]	inhibition [2]	inhibition [3] [%]	growth inhibition [4]	outcome [5]	outcome [6]	outcome [7]	outcome [8]
Cc1cccc2[nH]c(-c3ccc(-c4ccc(CNCCN5CCNCC5)cc4)s3)nc12	-2%	30%	3	88% (active)	inactive	inactive	inactive	inactive
O=C(/C=C/c1ccc(Cl)c(Cl)c1)NCCCCCN1CCC(CCNC(=O)/C=C/c2cc(C(F)(F)F)ccc2F)CC1	46%	25%	-5	98% (active)	inactive	inactive	inactive	inactive
NCc1ccc(-c2ccccc2CNC2CCN(Cc3ccccc3)CC2)cc1	3%	20%	-2	94% (active)	inactive	inactive	inactive	inactive
Cc1ccc(-c2noc(=O)n2CC(=O)Nc2ccccc2-c2ccccc2)cc1	86% (active)	-1%	2	100% (active)	inactive	inactive	inactive	inactive
O=C(NC1CCN(Cc2ccccc2)CC1)c1cc(-c2ccncc2)c(-c2ccc(Cl)c(O)c2)o1	86% (active)	9%	1	100% (active)	inactive	inactive	inactive	inactive
CN1CCc2ccc(NC(=O)Nc3cccc(C(=O)c4ccccc4)c3)cc2C1	16%	11%	-1	83% (active)	inactive	inactive	inactive	inactive
N#Cc1ccc(-c2ccc(C(=O)NCCCCN3CCC(c4cc(Br)c5c(c4O)CCCC5)CC3)cc2)cc1	50% (active)	93% (active)	7	101% (active)	inactive	inactive	inactive	inactive
Cc1nc(/N=C(\N)NC(=O)NC2CCCCC2)nc2ccccc12	99% (active)	21%	-2	95% (active)	inactive	inactive	inactive	inactive
O=C(C=Cc1ccc(Cl)c(Cl)c1)NCCCCCN1CCCC(CCCNC(=O)c2ccc3c(c2)OCO3)C1 (stereo not given)	4%	30%	3	95% (active)	inactive	inactive	inactive	inactive
CCCCCCNCc1c(O)ccc2c(CNCCCCCC)c(O)ccc12	100% (active)	22%	-1	102% (active)	inactive	inactive	inactive	inactive
Cc1ccc2c(NN=Cc3ccc(Cl)cc3)cc(C)nc2c1	34%	-1%	-2	100% (active)	inactive	inactive	inactive	inactive
Nc1ncc(Cc2ccc3c(ccc4ccccc43)c2)c(N)n1	3%	9%	-5	97% (active)	inactive	inactive	inactive	inactive
CC(C)c1ccc(CN2CCC(NC(=O)c3ccc(-c4cccc(F)c4)s3)CC2)cc1	12%	47%	3	83% (active)	inactive	inactive	inactive	inactive
CCCC(=O)Nc1ccc(OCCCN(Cc2ccccc2C(F)(F)F)c2ccc(C#N)c(C(F)(F)F)c2)cc1	79% (active)	-5%	2	89% (active)	inactive	inactive	inactive	inactive
O=C(NC1CCC(N2CCN(c3cccc(C(F)(F)F)c3)CC2)CC1)c1cc2ccccc2[nH]1 (stereo not given)	22%	23%	0	99% (active)	inactive	inactive	inactive	inactive
O=C1Nc2cccc3c2C1(CCCCN1CCC(c2c(-c4ccc(F)cc4)[nH]c4ccccc24)CC1)CCC3 (stereo not given)	28%	25%	-4	91% (active)	inactive	inactive	inactive	inactive
CCc1cc(NC2CCN(C)CC2)nc(Nc2cccc(OC)c2)n1	37%	22%	-6	93% (active)	inactive	inactive	inactive	inactive
Cc1nc2nc(N)nc(N)c2c(C)c1Cc1cccc(F)c1	1%	65% (active)	-5	96% (active)	inactive	inactive	inactive	inactive
COc1cc(C(C)C)ccc1C1CCN(CCCCNC(=O)c2ccc(NC(=O)c3ccc(Cl)cc3)cc2)CC1	99% (active)	100% (active)	3	98% (active)	inactive	inactive	inactive	inactive
CN(C)C(=NCCCCCCN=C(NC(N)=NCc1ccc(Cl)c(Cl)c1)N(C)C)NC(N)=NCc1ccc(Cl)c(Cl)c1	99% (active)	20%	-9	93% (active)	inactive	inactive	inactive	inactive

Compound	growth inhibition [1]	inhibition [2]	inhibition [3] [%]	growth inhibition [4]	outcome [5]	outcome [6]	outcome [7]	outcome [8]
Fc1ccc2[nH]c3c(NCCN4CCCCC4)ncnc3c2c1	44%	24%	0	99% (active)	inactive	inactive	inactive	inactive
O=C(/C=C/c1ccc(C(F)(F)F)cc1)NCCCCCN1CCCN(C(=O)Nc2ccc(Cl)cc2)CC1	-1%	28%	-1	99% (active)	inactive	inactive	inactive	inactive
CCCOc1c(CCNCCCCNCCc2ccc3ccccc3c2OCCC)ccc2ccccc12	78% (active)	100% (active)	7	100% (active)	inactive	inactive	inactive	inactive
COc1ccc2nccc([C@@H](O)CN3CCC(NCc4cc5cc(OC(F)(F)F)ccc5[nH]4)CC3)c2c1	82% (active)	49%	2	100% (active)	inactive	inactive	inactive	inactive
Cc1ccc2c(NN=Cc3ccc(N(C)C)cc3)cc(C)nc2c1	46%	-9%	8	99% (active)	inactive	inactive	inactive	inactive
CC(Cc1ccc(NC(=O)c2ccc(CNCCCCc3ccccc3)cc2)cc1)NCCc1cccc(Cl)c1 (stereo not given)	96% (active)	100% (active)	-1	100% (active)	inactive	inactive	inactive	inactive
COc1cc2nc(N3CCC(CNC(=O)c4ccc(-c5ccc(C(=O)N(C)C)cc5C)cc4)CC3)nc(N3CCN(C)CC3)c2cc1OC	84% (active)	26%	-10	88% (active)	inactive	inactive	inactive	inactive
CN(CCCN(C)c1cc(NC(=O)c2ccc(F)cc2)ccn1)Cc1cccc(F)c1	60% (active)	-5%	-1	83% (active)	inactive	inactive	inactive	inactive
CSc1cccc(Nc2nc3ccc(S(=O)(=O)NC(C)C(C)C)cc3n2[C@H](C)C(C)(C)C)c1 (stereo not given in full)	98% (active)	-10%	0	97% (active)	inactive	inactive	inactive	inactive
N#Cc1ccc(CN2CCC(Oc3ccc(NC(=O)c4cccs4)cc3)C2)cc1 (stereo not given)	65% (active)	5%	1	82% (active)	inactive	inactive	inactive	inactive
COCCOc1nc(N)nc2ncc(Cc3cc(OC)ccc3OC)c(C)c12	0%	61% (active)	-5	96% (active)	inactive	inactive	inactive	inactive
CC(C)(C)OC(=O)/C=C(\C(=O)OCc1ccc([N+](=O)[O-])cc1)c1csc(NC(c2ccccc2)(c2ccccc2)c2ccccc2)n1	97% (active)	2%	3	96% (active)	inactive	inactive	inactive	inactive
CC(=O)c1cc(N2CCOCC2)ccc1N	43%	7%	3	91% (active)	inactive	inactive	inactive	inactive
Cc1cccc2[nH]c(-c3ccc(-c4cccc(NC(=O)Nc5cccc(C#N)c5)c4)cc3)nc12	86% (active)	25%	7	102% (active)	inactive	inactive	inactive	inactive
COc1cc(Cc2cnc(N)nc2N)cc(OCCCc2cc(OCc3ccccc3)no2)c1OC	4%	30%	2	86% (active)	inactive	inactive	inactive	inactive
COC(=O)[C@@H](NC(=O)[C@@H](Nc1ccc(C#N)c2ccccc12)C(C)(C)C)c1ccc(O)cc1	74% (active)	-4%	1	101% (active)	inactive	inactive	inactive	inactive
CC(C)CNCc1cccc(-c2cccc(CN(CCCN3CCN(C)CC3)C(=O)/C=C/c3ccccc3)c2)c1	88% (active)	44%	7	90% (active)	inactive	inactive	inactive	inactive
CCC(=O)N(c1ccccc1)C1CCN(CCCC(NC(=O)Nc2cc(C(F)(F)F)cc(C(F)(F)F)c2)c2ccc(Cl)c(Cl)c2)CC1 (stereo not given)	18%	29%	-5	99% (active)	inactive	inactive	inactive	inactive
O=C(Cn1c(SCc2cccc(F)c2F)cc(=O)c2ccccc21)N(Cc1ccc(-c2ccc(C(F)(F)F)cc2)cc1)C1CCN(CCO)CC1	81% (active)	50% (active)	4	89% (active)	inactive	inactive	inactive	inactive
CN1CCC(C(=O)N(Cc2ccc(-c3ccc(CNCCc4ccc(S(C)(=O)=O)cc4)cn3)cc2)C2Cc3ccccc3C2)CC1	49%	21%	-2	98% (active)	inactive	inactive	inactive	inactive

Source: PubChem BioAssay
